PubChem BioAssay (NCI)
Compounds without any hit were thinned out: in the full panel of roughly 83,000, 20% have a hit.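 Single-concentration screen, 48 h exposure, 96-well plates. Endpoint: percent growth. Below 10 = active.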 A number with no mark means an inactive call. Activity calls are given as the source filed them.

Columns and labels:
Assay in all cases: NCI-60 one-dose screen, 48 h (100 = growth as untreated, 0 = no growth, -100 = all killed)
Details in all cases: 10 µM
NCI-H23 lung = system: NCI-H23 lung
NCI-H226 lung = system: NCI-H226 lung
NCI-H322M lung = system: NCI-H322M lung
HOP-62 NSCLC = system: HOP-62 NSCLC
NCI-H460 lung = system: NCI-H460 lung
HOP-92 NSCLC = system: HOP-92 NSCLC
NCI-H522 lung = system: NCI-H522 lung
A549/ATCC NSCLC = system: A549/ATCC NSCLC
786-0 renal = system: 786-0 renal
COLO 205 colon = system: COLO 205 colon
DU-145 prostate = system: DU-145 prostate
K-562 leukemia = system: K-562 leukemia
MALME-3M melanoma = system: MALME-3M melanoma
MDA-MB-231 breast = system: MDA-MB-231 breast
SF-268 CNS = system: SF-268 CNS
SF-295 CNS = system: SF-295 CNS
SF-539 CNS = system: SF-539 CNS
UACC-257 melanoma = system: UACC-257 melanoma
M14 melanoma = system: M14 melanoma
RXF 393 renal = system: RXF 393 renal

Row | Compound | growth (NCI-H23 lung) [%] | growth (NCI-H226 lung) | growth (NCI-H322M lung) [%] | growth (HOP-62 NSCLC) [%] | growth (NCI-H460 lung) | growth (HOP-92 NSCLC) | growth (NCI-H522 lung) | growth (A549/ATCC NSCLC) [%] | growth (786-0 renal) | growth (COLO 205 colon) | growth (DU-145 prostate) | growth (K-562 leukemia) | growth (MALME-3M melanoma) | growth (MDA-MB-231 breast) | growth (SF-268 CNS) [%] | growth (SF-295 CNS) | growth (SF-539 CNS) | growth (UACC-257 melanoma) | growth (M14 melanoma) | growth (RXF 393 renal)
1 | C(=C\c1nc2ccccc2s1)/c1ccc(N2CCOCC2)s1 | 78 | 89.4% | 79.7 | 118 | 80.7% | 93% | 64.2% | 83.3 | 82.5% | 94.8% | 92.4% | 31.8% | 103% | 75.5% | 98.2 | 69% | 81.1% | 90.2% | 36.6% | –
2 | O=C(Nc1cccc(-c2nc3ccccc3[nH]2)c1)c1cccc(NC(=O)c2ccco2)c1 | 98 | 90.1% | 94.1 | 73.2 | 91.6% | 38.8% | 98.5% | 82.7 | 67% | 31.4% | 103% | 2.96% (active) | 73.9% | 34.6% | 75.7 | 80.3% | 64.9% | -20.2% (active) | 3.76% (active) | 67.6%
3 | N#CCC1CCCC1 | 115 | 107% | 111 | 92.7 | 105% | 80% | 109% | 101 | 96.3% | 109% | 127% | 106% | 114% | 104% | 114 | 90.6% | 111% | 100% | 105% | 107%
4 | COc1ccc(-c2nc3sc(-c4ccccc4)c(-c4ccccc4)n3c2/C=C/c2ccc(F)cc2)cc1 | 97 | 107% | 103 | 95.9 | 92.9% | 94.5% | 106% | 83.8 | 100% | 99.6% | 103% | 107% | 96.6% | 86.7% | 97.8 | 97% | 92.1% | 99% | 83.1% | 89.4%
5 | C[N+]1=C(/C=C/c2ccc(I)cc2)C(C)(C)c2ccccc21 | 82 | 104% | 89.1 | 108 | 103% | 65% | 68.8% | 109 | 97.4% | 95% | 104% | 109% | 86% | 67.1% | 89.9 | 100% | 98.7% | 104% | 91% | 70.7%
6 | COc1ccc(-c2nsc3c2NC(=O)CC3c2ccc(Cl)cc2)cc1 (configuration not stated) | 83.9 | 84.4% | 83.5 | 92.6 | 94.8% | 73.3% | 68.1% | 76.6 | 84.2% | 93.8% | 98.4% | 66.6% | 78% | 94.9% | 97.2 | 79.2% | 92.5% | 82.5% | 84.4% | 105%
7 | COc1cc(CSc2nc3ccc(C)cc3c(=O)n2-c2ccccc2)cc(OC)c1OC | 22 | 48.3% | 47.4 | 37.8 | 20.2% | 67.9% | 8.32% (active) | 39.3 | 37.6% | -24.2% (active) | 29.8% | 10.4% | 42.5% | 38% | 47.5 | 32.8% | 3.56% (active) | 50.2% | 17.2% | 14.2%
8 | O=C(COc1ccc(Cl)cc1Cl)Oc1coc(CSc2nc3ccccc3s2)cc1=O | 94.5 | 93.8% | 114 | 107 | 101% | 110% | 74.8% | 27.8 | 113% | 114% | 106% | 83% | 93.4% | 86.8% | 102 | 105% | 98.6% | 27.3% | 110% | –
9 | COc1cc(-c2cc(-c3cc(OC)c(OC)c(OC)c3)nc3nc(N)[nH]c(=O)c23)ccc1Oc1ccnc2cc(Cl)ccc12 | 42.1 | 76% | 37.5 | 29.8 | 13.8% | 6.33% (active) | 29.9% | 32.3 | 51.4% | 105% | 33.9% | 10.6% | 59% | 36.7% | 47.2 | 93.5% | -59.7% (active) | 66.6% | 12.6% | -13% (active)
10 | CCOC(=O)c1ccc(NC(=O)Nc2nncs2)cc1 | 21.9 | -21.3% (active) | 43.2 | 26.4 | 7.58% (active) | 58.2% | 7.15% (active) | 19.4 | 35.4% | -25.9% (active) | -18% (active) | 7.79% (active) | 22.2% | 14.8% | 29.3 | -39.9% (active) | 14.6% | 67.9% | 4.02% (active) | -15.2% (active)
11 | COc1ccc(-c2nnc(SCC(=O)c3ccccc3)o2)cc1 | 91.2 | 97.5% | 107 | 84.5 | 105% | 89.2% | 83.9% | 98.1 | 79.4% | 107% | 102% | 92.3% | 104% | 99.3% | 102 | 101% | 98.8% | 89.4% | 101% | 94.2%
12 | Cc1ccc(/C(CS(=O)(=O)c2ccc(C)cc2)=N\O)cc1 | 99.9 | 93.6% | 104 | 111 | 106% | 87.4% | 97% | 94.6 | 102% | 118% | 111% | 105% | 116% | 103% | 108 | 90.8% | 97.3% | 97% | 116% | 93.6%
13 | CN(C)CCCN1c2ccccc2Sc2ccc(C(F)(F)F)cc21 | 47 | 54.7% | 37.1 | 37.2 | 13.8% | -9.96% (active) | -15.2% (active) | 53.3 | 9.65% (active) | -77.8% (active) | 50.3% | -46.2% (active) | -80.6% (active) | 4.03% (active) | 16.8 | -2.18% (active) | 3.74% (active) | 6.53% (active) | -84.6% (active) | –
14 | COc1cc(-c2cc(/C=C/C(C)=O)[nH]n2)cc(OC)c1OC | 87.7 | 81.7% | 79.4 | 84.2 | 95.2% | 74.9% | -66% (active) | 86.2 | 84.5% | 93.4% | 77% | 46.6% | 67.5% | 78.8% | 82.4 | 76% | 93.4% | 79.9% | 84.9% | 89.4%
15 | O=C(NCCCl)c1cc(Cl)cc(Cl)c1 | 103 | 102% | 98.2 | 109 | 113% | 109% | 92.8% | 90.7 | 102% | 112% | 111% | 101% | 97.8% | 121% | 112 | 92.4% | 101% | 91.8% | 116% | 114%
16 | O=c1ccc2nc(-c3ccccc3)nn(-c3ccccc3)c-2c1 | 54.4 | 68.1% | 88.2 | 69.5 | 81.4% | -33% (active) | -90.5% (active) | 73.7 | 48.6% | -78.8% (active) | -95.4% (active) | -39% (active) | -92.5% (active) | 76.3% | 70.5 | 23.9% | 105% | -97.3% (active) | 51.2% | -92.8% (active)
